In PubChem BioAssay AID1159580 (chemical genetic matrix, 2015):
Several values for one entry are separate records, joined by “and”; a condition that tells them apart may be missing. Identical values can stand only once. The whole screen tested about 5,500 compounds, of which about 2,000 (36%) were called active. Another 18% or so got no clear call; they are omitted. Cut-off read from the data, not from the text of the source: active = normalized growth mostly below about 0.91 (no sharp cut-off); inconclusive = no clear call, values can overlap the other calls; inactive = mostly above about 0.92. This is one part of the list.

Test: chemical genetic growth profiling, strain panel (AID 1159580);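 note: tested at 20 µM; growth read once vehicle control cultures reached saturation at 30 °C; 1 = growth at the plate median or of vehicle wells; lower values mean less growth of the strain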
Conditions: S. cerevisiae deletion strains, growth OD
[1] = locus YPL055C, strain LGE1, stronger effect = lower value
[2] = locus YPL241C, strain CIN2, stronger effect = lower value

Measured: normalized growth

Cc1cc(C)c(NC(=O)C[C@H](CC(=O)O)c2cccc3ccccc23)c(C(=O)N2CCC3(CCCC3)CC2)c1
inactive: locus YAL040C, strain CLN3, stronger effect = lower value 1.01 | locus YCL061C, strain MRC1 (second series), stronger effect = lower value 0.986 | locus YDR363W, strain ESC2, stronger effect = lower value 0.973 | locus YER002W, strain NOP16, stronger effect = lower value 0.975 | locus YGR078C, strain PAC10, stronger effect = lower value 0.972 | locus YGR229C, strain SMI1, stronger effect = lower value 1.01 | locus YMR263W, strain SAP30, stronger effect = lower value 0.995 | locus YNL175C, strain NOP13, stronger effect = lower value 0.976 | locus YNL197C, strain WHI3, stronger effect = lower value 0.964 | locus YNL224C, strain SQS1, stronger effect = lower value 0.977 | locus YNL322C, strain KRE1, stronger effect = lower value 0.99 | locus YOR083W, strain WHI5 (second series), stronger effect = lower value 0.977 | [1] 0.972 | [2] 0.987

CC(C)(C#N)O[C@@H]1O[C@H](CO)[C@@H](O)[C@H](O)[C@H]1O
inactive: locus YAL013W, strain DEP1, stronger effect = lower value 1 | locus YAL021C, strain ccr4, stronger effect = lower value 1.01 | locus YAL026C, strain drs2, stronger effect = lower value 1 | locus YAL030W, strain snc1, stronger effect = lower value 1 | locus YBL061C, strain skt5, stronger effect = lower value 0.998 | locus YBR009C, strain hhf1, stronger effect = lower value 1 | locus YBR021W, strain FUR4, stronger effect = lower value 1.1 | locus YBR023C, strain chs3, stronger effect = lower value 1 | locus YBR171W, strain sec66, stronger effect = lower value 1.01 | locus YBR229C, strain ROT2, stronger effect = lower value 0.997 | locus YBR231C, strain swc5, stronger effect = lower value 0.998 | locus YBR279W, strain paf1, stronger effect = lower value 1.01 | locus YCL011C, strain gbp2, stronger effect = lower value 1.01 | locus YCL016C, strain dcc1, stronger effect = lower value 1 | locus YCL029C, strain bik1, stronger effect = lower value 0.993 | locus YCL069W, strain vba3, stronger effect = lower value 0.997 | locus YCR088W, strain abp1, stronger effect = lower value 1.01 | locus YDL005C, strain med2, stronger effect = lower value 0.993 | locus YDL035C, strain GPR1, stronger effect = lower value 1.02 | locus YDL040C, strain nat1, stronger effect = lower value 1.01 | locus YDL074C, strain BRE1, stronger effect = lower value 1.02 | locus YDL101C, strain DUN1, stronger effect = lower value 1.01 | locus YDL185W, strain tfp1, stronger effect = lower value 0.983 | locus YDL192W, strain arf1, stronger effect = lower value 0.988 | locus YDR001C, strain nth1, stronger effect = lower value 1.01 | locus YDR069C, strain doa4, stronger effect = lower value 1.03 | locus YDR101C, strain arx1, stronger effect = lower value 0.997 | locus YDR137W, strain rgp1, stronger effect = lower value 1.02 | locus YDR150W, strain NUM1, stronger effect = lower value 1.02 | locus YDR159W, strain sac3, stronger effect = lower value 0.965 | locus YDR162C, strain NBP2, stronger effect = lower value 1.05 | locus YDR195W, strain ref2 0.98 | locus YDR297W, strain sur2, stronger effect = lower value 1.01 | locus YDR318W, strain mcm21, stronger effect = lower value 1 | locus YDR334W, strain swr1, stronger effect = lower value 1 | locus YDR335W, strain msn5, stronger effect = lower value 1 | locus YDR388W, stronger effect = lower value 0.992 | locus YDR392W, strain spt3, stronger effect = lower value 1.02 | locus YDR502C, strain sam2, stronger effect = lower value 0.998 | locus YEL003W, strain gim4, stronger effect = lower value 1.01 | locus YEL037C, strain rad23, stronger effect = lower value 1.01 | locus YEL061C, strain CIN8 (second series), stronger effect = lower value 1.02 | locus YEL061C, strain CIN8, stronger effect = lower value 1 | locus YER015W, strain faa2, stronger effect = lower value 0.998 | locus YER016W, strain bim1, stronger effect = lower value 0.999 | locus YER110C, stronger effect = lower value 0.985 | locus YER111C, strain swi4, stronger effect = lower value 1.01 | locus YER155C, strain BEM2 (second series), stronger effect = lower value 1.02 | locus YER155C, strain BEM2, stronger effect = lower value 0.99 | locus YER167W, strain BCK2, stronger effect = lower value 1.01 | locus YFR010W, strain ubp6, stronger effect = lower value 1.01 | locus YGL078C, strain dbp3, stronger effect = lower value 0.989 | locus YGL086W, strain mad1, stronger effect = lower value 0.997 | locus YGL167C, strain pmr1, stronger effect = lower value 1 | locus YGL173C, strain kem1, stronger effect = lower value 1 | locus YGL227W, strain vid30, stronger effect = lower value 1 | locus YGL240W, strain doc1, stronger effect = lower value 1.01 | locus YGL248W, strain PDE1, stronger effect = lower value 1.01 | locus YGL253W, strain hxk2, stronger effect = lower value 1 | locus YGR135W, strain pre9, stronger effect = lower value 0.975 | locus YGR252W, strain gcn5, stronger effect = lower value 0.979 | locus YHR013C, strain ard1, stronger effect = lower value 0.996 | locus YHR027C, strain rpn1, stronger effect = lower value 0.984 | locus YHR030C, strain SLT2, stronger effect = lower value 0.997 and 1.06 | locus YHR079C, strain IRE1 (second series), stronger effect = lower value 0.994 | locus YHR079C, strain IRE1, stronger effect = lower value 1.07 | locus YHR094C, strain hxt1, stronger effect = lower value 0.984 | locus YHR129C, strain ARP1, stronger effect = lower value 1 | locus YHR142W, strain chs7, stronger effect = lower value 1 | locus YHR200W, strain rpn10, stronger effect = lower value 0.995 | locus YIL066C, strain RNR3, stronger effect = lower value 1.02 | locus YIL073C, strain SPO22, stronger effect = lower value 1 | locus YIL125W, strain kgd1, stronger effect = lower value 1 | locus YIR030C, strain dcg1, stronger effect = lower value 0.998 | locus YJL092W, strain hpr5, stronger effect = lower value 1 | locus YJL095W, strain BCK1 (second series), stronger effect = lower value 1.01 | locus YJL095W, strain BCK1, stronger effect = lower value 1.05 and 0.974 | locus YJL115W, strain asf1, stronger effect = lower value 0.999 | locus YJL129C, strain trk1, stronger effect = lower value 1.03 | locus YJL134W, strain LCB3, stronger effect = lower value 0.993 | locus YJL154C, strain vps35, stronger effect = lower value 1.01 | locus YJL164C, strain tpk1, stronger effect = lower value 1 | locus YJL166W, strain qcr8, stronger effect = lower value 1.01 | locus YJL168C, strain set2, stronger effect = lower value 1 | locus YJL187C, strain SWE1 (second series), stronger effect = lower value 1.03 | locus YJL187C, strain SWE1, stronger effect = lower value 1 | locus YJR043C, strain POL32, stronger effect = lower value 1.02 | locus YJR066W, strain TOR1, stronger effect = lower value 0.981 | locus YJR075W, strain HOC1, stronger effect = lower value 1.02 | locus YKL009W, strain mrt4, stronger effect = lower value 0.982 | locus YKL068W, stronger effect = lower value 0.998 | locus YKL085W, strain MDH1 (second series), stronger effect = lower value 1.01 | locus YKL085W, strain MDH1, stronger effect = lower value 1.01 | locus YKL160W, strain elf1, stronger effect = lower value 1 | locus YKL190W, strain CNB1, stronger effect = lower value 1.02 | locus YKR001C, strain vps1, stronger effect = lower value 1 | locus YKR026C, strain gcn3, stronger effect = lower value 0.997 | locus YKR091W, strain srl3, stronger effect = lower value 1 | locus YLL001W, strain dnm1, stronger effect = lower value 1.01 | locus YLL026W, stronger effect = lower value 0.99 | locus YLL041C, strain sdh2, stronger effect = lower value 1.01 | locus YLR027C, strain aat2, stronger effect = lower value 1 | locus YLR039C, strain RIC1, stronger effect = lower value 1.05 | locus YLR058C, strain SHM2, stronger effect = lower value 1.01 | locus YLR102C, strain apc9, stronger effect = lower value 0.983 | locus YLR113W, strain HOG1, stronger effect = lower value 0.999 | locus YLR221C, strain rsa3, stronger effect = lower value 1.03 | locus YLR258W, strain gsy2, stronger effect = lower value 1.01 | locus YLR262C, strain YPT6 (second series), stronger effect = lower value 1.01 | locus YLR262C, strain YPT6, stronger effect = lower value 1.07 | locus YLR268W, strain sec22, stronger effect = lower value 1 | locus YLR320W, strain mms22, stronger effect = lower value 0.999 | locus YLR330W, strain CHS5, stronger effect = lower value 0.994 | locus YLR342W, strain FKS1 (second series), stronger effect = lower value 1.02 | locus YLR342W, strain FKS1, stronger effect = lower value 1 | locus YLR357W, strain rsc2, stronger effect = lower value 0.971 | locus YLR370C, strain arc18, stronger effect = lower value 1 | locus YLR371W, strain rom2, stronger effect = lower value 0.982 | locus YLR384C, strain iki3, stronger effect = lower value 0.986 | locus YLR418C, strain cdc73, stronger effect = lower value 1.01 | locus YML016C, strain PPZ1, stronger effect = lower value 0.987 | locus YML032C, strain rad52, stronger effect = lower value 1.01 | locus YML120C, strain ndi1, stronger effect = lower value 0.994 | locus YML124C, strain tub3, stronger effect = lower value 0.994 | locus YMR058W, strain fet3, stronger effect = lower value 0.999 | locus YMR078C, strain ctf18, stronger effect = lower value 0.976 | locus YMR125W, strain sto1, stronger effect = lower value 1 | locus YMR129W, stronger effect = lower value 0.996 | locus YMR205C, strain PFK2, stronger effect = lower value 1.02 | locus YMR223W, strain ubp8, stronger effect = lower value 0.984 | locus YMR231W, strain pep5, stronger effect = lower value 0.996 | locus YMR307W, strain GAS1, stronger effect = lower value 0.96 | locus YNL067W, strain RPL9B, stronger effect = lower value 1.04 | locus YNL071W, strain lat1, stronger effect = lower value 1.01 | locus YNL183C, strain NPR1, stronger effect = lower value 0.973 | locus YNL209W, strain ssb2, stronger effect = lower value 1.01 | locus YNL233W, strain BNI4, stronger effect = lower value 1.02 | locus YNL248C, strain rpa49, stronger effect = lower value 0.984 | locus YNL250W, strain rad50, stronger effect = lower value 0.978 | locus YNL271C, strain bni1, stronger effect = lower value 0.987 | locus YNL298W, strain CLA4, stronger effect = lower value 0.987 | locus YNL307C, strain MCK1, stronger effect = lower value 1.02 | locus YNL322C, strain KRE1 (second series), stronger effect = lower value 0.993 | locus YNR049C, strain mso1, stronger effect = lower value 1 | locus YNR052C, strain pop2, stronger effect = lower value 0.984 | locus YOL006C, strain TOP1, stronger effect = lower value 1.06 | locus YOL012C, strain htz1 0.871 | locus YOL147C, strain pex11, stronger effect = lower value 0.995 | locus YOR001W, strain rrp6, stronger effect = lower value 1.01 | locus YOR061W, strain CKA2, stronger effect = lower value 0.997 | locus YOR069W, strain VPS5, stronger effect = lower value 0.99 | locus YOR070C, strain gyp1, stronger effect = lower value 1.01 | locus YOR080W, strain dia2, stronger effect = lower value 1.01 | locus YOR083W, strain WHI5, stronger effect = lower value 1.01 | locus YOR106W, strain vam3, stronger effect = lower value 1.04 | locus YOR136W, strain idh2, stronger effect = lower value 0.985 | locus YOR144C, strain elg1, stronger effect = lower value 0.997 | locus YOR184W, strain ser1, stronger effect = lower value 1.03 | locus YOR231W, strain MKK1, stronger effect = lower value 1.01 | locus YOR265W, strain rbl2, stronger effect = lower value 1.01 | locus YOR270C, strain vph1, stronger effect = lower value 1.22 | locus YOR290C, strain snf2, stronger effect = lower value 1.02 | locus YOR316C, strain cot1, stronger effect = lower value 0.983 | locus YPL051W, strain arl3, stronger effect = lower value 1.01 | [1] 1.06 | locus YPL078C, strain atp4, stronger effect = lower value 1.01 | locus YPL106C, strain sse1, stronger effect = lower value 0.985 | locus YPL240C, strain hsp82, stronger effect = lower value 0.995 | [2] 1.01 | locus YPL256C, strain CLN2, stronger effect = lower value 1.06 | locus YPR119W, strain clb2, stronger effect = lower value 0.996 | locus YPR141C, strain kar3, stronger effect = lower value 0.982 | locus YPR163C, strain tif3, stronger effect = lower value 0.997 | locus YPR167C, strain met16, stronger effect = lower value 1.01 | strain wtn01, stronger effect = lower value 0.984
